Most compounds without a hit are left out; they make up all but 1.8% or so of the library.
PDI inh: blocks human protein disulfide isomerase activity. P07237. PDI insulin aggregation turbidity, A650, 90 min. inhibition, % at 10 µM. hit rate 0.052% among 350,000;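 active = mean inhibition across replicates of 30% or more, whatever share of single replicates reach that level; inconclusive = mean inhibition below 30% while every single replicate reaches 30%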
DENV2 CPE rescue: inhibitors of DENV2 cytopathic effect; CPE inhibition, % at 9.99 µM; AID 651640; DENV2-infected cells, cytopathic effect rescue, plate reader; hit rate 1.7% among 350,000; in the data active = CPE inhibition above about 20%, passing the limit was not always enough; inconclusive = no clear call, values can overlap the other calls; tested in BHK-21 cells;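 note: 0% = median of neutral control wells and 100% = median of positive control wells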
ERAP1 HTS inh: inhibitors of human ERAP1 aminopeptidase; Q9NZ08; recombinant ERAP1, Leu-AMC fluorescence, 60 min; inhibition, % at 10.7 µM; AID 652197; hit rate 0.15% among 340,000;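 active = mean replicate inhibition of at least 30%, or all replicates individually reaching that 30% level; inactive = mean below 30% and not every replicate reaching it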;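 note: 0% = neutral control wells and 100% = L-leucinethiol positive control wells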
ERp5 block: ERp5 (human) disulfide isomerase inhibition; Q15084; ERp5 insulin aggregation, absorbance 650 nm, 90 min; inhibition, % at 9.99 µM; hit rate 0.05% among 350,000;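 active = mean replicate inhibition above about 25%, with every replicate also reaching it, limit read from the data, passing the limit was not always enough; inconclusive = only one of those two criteria met; inactive = neither criterion met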
Target sequence (Q15084 whole entry, looked up): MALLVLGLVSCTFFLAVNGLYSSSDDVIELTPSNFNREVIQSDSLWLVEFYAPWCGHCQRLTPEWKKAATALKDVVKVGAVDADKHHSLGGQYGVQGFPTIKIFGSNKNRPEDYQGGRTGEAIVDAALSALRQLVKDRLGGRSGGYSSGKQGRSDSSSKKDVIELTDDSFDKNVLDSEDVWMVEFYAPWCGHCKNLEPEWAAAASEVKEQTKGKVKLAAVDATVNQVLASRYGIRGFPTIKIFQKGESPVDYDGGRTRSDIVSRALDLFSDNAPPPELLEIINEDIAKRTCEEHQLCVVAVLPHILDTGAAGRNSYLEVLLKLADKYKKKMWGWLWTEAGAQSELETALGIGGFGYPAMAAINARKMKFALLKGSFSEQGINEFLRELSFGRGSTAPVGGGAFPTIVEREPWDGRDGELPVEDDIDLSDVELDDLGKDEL
AF4-AF9 inh: inhibitors of human MLL-AF4/AF9 interaction. P42568. AlphaScreen, biotin-AF4 peptide binding to FLAG-AF9. inhibition, % at 10 µM. hit rate 0.47% among 350,000. AID 651704;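 active = every replicate reaching a set inhibition limit, whatever the replicate mean, cut at about 25% in these data; inconclusive = mean inhibition reaches that limit but some replicates miss it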;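 note: 0% = plate neutral control median and 100% = total signal loss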
* = called active by the depositor; ? = inconclusive; . = not tested or not shown.

SMILES	PDI inh	DENV2 CPE rescue	ERAP1 HTS inh	ERp5 block	AF4-AF9 inh
C[C@@H](NC(=O)C[C@@H]1C[C@H]2c3cc(NC(=O)NC4CCCC4)ccc3O[C@H]2[C@H](CO)O1)c1ccccc1	.	2	-3	2	-2
O=C(C[C@H]1C=C[C@@H](NC(=O)CC2CC2)[C@@H](CO)O1)NCC(F)(F)F	.	-2	-1	-2	-2
C[C@@H]1CCCCO[C@H](CN(C)S(=O)(=O)c2ccc(Cl)cc2)[C@@H](C)CN([C@@H](C)CO)C(=O)c2cc(NC(=O)Nc3ccc(F)cc3)ccc2O1	.	23*	-3	-10	2
Cc1ccccc1S(=O)(=O)N[C@@H]1CC[C@H](CCn2cc(-c3ccc(F)cc3)nn2)O[C@H]1CO	.	10	0	-3	-4
C[n+]1cccc(C(=O)NCC2CCCO2)c1 (stereo unspecified)	6	-15	99*	-3	-5
CC(Sc1ccccn1)C(=O)Nc1ccc2c(c1)OCCO2 (stereo unspecified)	2	27*	-3	-6	0
C[C@H](CO)N1C[C@H](C)[C@H](CN(C)C(=O)Nc2cccc3ccccc23)Oc2ncc(C#Cc3ccc(C(F)(F)F)cc3)cc2C1=O	.	-2	0	1	-1
CCC(=O)Nc1ccc2c(c1)C(=O)N(C)[C@H]1CC[C@H](CC(=O)NCC3CC3)O[C@H]1CO2	.	8	-2	60*	-2
CCCNC(=O)C[C@@H]1C[C@H]2c3cc(NC(=O)CN(C)C)ccc3O[C@H]2[C@@H](CO)O1	.	65*	.	.	.
COc1ccc(S(=O)(=O)Nc2ccc3c(c2)C(=O)N([C@H](C)CO)C[C@@H](C)[C@H](CN(C)Cc2ccncc2)OCCCC[C@H](C)O3)cc1	.	-11	-1	-5	-5
Cc1noc(C)c1S(=O)(=O)Nc1ccc2c(c1)C(=O)N([C@@H](C)CO)C[C@@H](C)[C@@H](CN(C)Cc1ccc3c(c1)OCO3)O2	.	32*	2	-6	0
C[C@@H]1CN([C@@H](C)CO)C(=O)c2cc(NC(=O)CCC(F)(F)F)ccc2O[C@@H](C)CCCCO[C@@H]1CN(C)Cc1ccc(C(=O)O)cc1	.	4	-1	4	-1
C[C@@H]1CN([C@H](C)CO)C(=O)c2cc(NC(=O)c3ccccc3)ccc2O[C@@H](C)CCCCO[C@@H]1CN(C)S(=O)(=O)c1ccc(F)cc1	.	98*	1	2	-1
O=C(CC1CC1)N1CC(=O)N2[C@@H](CO)[C@@H](c3ccc(C#Cc4cccc(F)c4)cc3)[C@@H]2C1	.	29*	-3	2	-3
CCOC(=O)N1CCC(NC(=O)c2cccc3c2C(=O)N(CCOC)C3)CC1	.	62*	10	4	3
CC(C)[C@@H](C(=O)N[C@@H](CCc1ccc(O)cc1)C(=O)O)N(C)C(=O)[C@H](CO)NC(=O)[C@@H](O)[C@H](N)CCCCCCCCl	.	0	62*	6	0
CO[C@H]1CN(C)C(=O)c2ccc(NC(=O)NC(C)C)cc2OC[C@@H](C)N(C(=O)CC2CC2)C[C@H]1C	.	-11	1	9	-1
O=C(C[C@@H]1CC[C@@H]2[C@H](COC[C@H](O)CN2Cc2cccc(C(F)(F)F)c2)O1)NCc1ccccc1	.	3	-4	0	0
CSc1nc2c(=S)[nH]c(=S)[nH]c2s1	.	87*	4	3	-3
CC(=O)c1cccc(N=Nc2c(C)[nH]c3ccccc23)c1	3	.	.	.	.
Cc1noc(C)c1NC(=O)N(C)C[C@H]1Oc2cc(C#CCC(C)C)ccc2S(=O)(=O)N([C@H](C)CO)C[C@@H]1C	.	25	1	1	6
COc1ccc2c3c([nH]c2c1)[C@H](CO)N(C(=O)c1cccc(F)c1)CC31CN(C(=O)c2cccc(F)c2)C1	.	-4	1	-1	3
O=C(NCCOC(=O)c1ccc([N+](=O)[O-])cc1)c1cccnc1	1	6	1	-3	-1
COc1ccc(C2c3[nH]c4ccccc4c3C[C@H]3C(=O)N(c4ccccc4C(=O)N4CCC(C(=O)O)CC4)C(=O)N23)cc1 (stereo partly specified)	.	-10	3	-9	-2
CN(C)C(=O)c1cccc(-c2ccc([C@@H]3[C@@H](CO)N4C(=O)CN(C(=O)C5CCCCC5)C[C@H]34)cc2)c1	.	39*	1	-1	3
SMILES	PDI inh	DENV2 CPE rescue	ERAP1 HTS inh	ERp5 block	AF4-AF9 inh
CCCSc1nc2c(cnn2-c2ccc(C)c(C)c2)c(=O)[nH]1	-7	5	6	2	-3
COC(=O)C1=C(C)N(Cc2ccccc2)C(=NCc2ccccc2)N[C@H]1c1cccc(F)c1	4	.	53*	-7	10
O=C(NCc1ccccc1)[C@]1(Cc2ccccc2)N=C(c2ccc(OCCCO)cc2)O[C@@H]1c1ccccc1	.	-4	-2	-5	4
CC(=O)c1ccc(N=Nc2ccc(N(C)C)cc2)cc1	-2	3	0	0	4
CCOC(=O)C1=C(c2ccccc2)NC(N)=NC1c1ccc(OCc2ccc(Cl)cc2)c(OC)c1 (stereo unspecified)	7	-16	5	6	27*
O=C(c1cccc(Cl)c1)N1CCC2(CC1)NCCc1[nH]cnc12	0	27*	2	0	0
CN(Cc1ccccc1)C(=O)c1nc[nH]c1C(=O)N1CCN(C(=O)OC(C)(C)C)CC1	-8	42*	-2	3	-2
CCN1C(=O)N[C@@H](c2cccc(C(F)(F)F)c2)C(C(=O)OC)=C1C	-3	8	.	1	-1
CN(C)CC#Cc1ccc([C@H]2[C@@H](CO)N3CCCCN(CC4CC4)C[C@H]23)cc1	.	-6	3	9	26*
C[C@@H]1CN([C@@H](C)CO)C(=O)c2cccc(NS(=O)(=O)c3ccc(Cl)cc3)c2O[C@@H]1CN(C)Cc1ccc(Cl)c(Cl)c1	.	-3	-2	16	-1
C[C@H]1CN([C@@H](C)CO)C(=O)c2cccc(NC(=O)C3CCCCC3)c2O[C@H]1CN(C)C(=O)Nc1ccc(C(F)(F)F)cc1	.	27*	1	1	5
COc1ccccc1-c1cn(CC[C@@H]2CC[C@H](NC(=O)CCN3CCCCC3)[C@@H](CO)O2)nn1	.	?	-1	12	1
COc1cccc(S(=O)(=O)N(C)C[C@H]2Oc3cc(C4=CCCC4)ccc3S(=O)(=O)N([C@H](C)CO)C[C@@H]2C)c1	.	38*	-3	1	1
O=C1C=CC(=O)N1c1ccccc1N1C(=O)C=CC1=O	2	2	58*	11	-2
CO[C@@H]1CN(C)C(=O)c2cc(NC(=O)Nc3ccccc3Cl)ccc2OC[C@H](C)NC[C@@H]1C	.	7	3	-2	-1
COc1cccc(NC(=O)C[C@H]2CC[C@@H]3[C@H](COc4ccc(NC(=O)C5CCOCC5)cc4C(=O)N3C)O2)c1	.	3	-2	-1	0
COc1ccc([N+](=O)[O-])cc1NC(=O)C(C)OC(=O)C1CC(=O)N(Cc2ccco2)C1 (stereo unspecified)	1	95*	1	-4	2
O=S(=O)(c1ccc(Cl)cc1)N1CCN(Cc2ccncc2)CC1	-6	-10	1	-1	-2
Cc1noc(C)c1S(=O)(=O)Nc1ccc2c(c1)CC(=O)N([C@@H](C)CO)C[C@H](C)[C@H](CN(C)Cc1ccc(C(=O)Nc3ccccc3N)cc1)O2	.	61*	-3	-4	0
Cc1cc(C)c(OCCCNC2CCCC2)c(Br)c1	-6	28*	-5	2	2

Assay outcomes as filed in PubChem.
